NS1 function inh = inhibitors of influenza NS1 protein function. actives 0.4% (n = 270,000). Potency, µM (top dose mostly 46.1 µM); calls by dose curve; further: actives are rising curves; nearly all actives have a fitted effect of over 50% in size
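A cell-based growth assay was used: compounds that relieve NS1-induced slow growth of budding yeast raise OD600. Assay medium was yeast nitrogen base with ammonium sulphate and -URA supplement, pH 6.0, with 2% galactose.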
Pf growth 96h = P. falciparum growth inhibition at 96 hours | P. falciparum luciferase reporter growth, 96 h | Potency, µM (highest dose often 28.7 µM), most hits filed as inhibitors | actives 6.9% (n = 320,000) | AID 504834
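Erythrocytes infected with luciferase-expressing P. falciparum were dispensed at 2% hematocrit and 0.05% parasitemia (final), then incubated with compounds 96 hours at 37 C in 5% CO2. Luminescence after detection reagent addition reported growth.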
SARS PLP yeast = blocks SARS-CoV papain-like protease in a yeast assay | Potency, µM (series often up to 32.9 µM), hits mostly activators | S. cerevisiae expressing SARS-CoV PLpro, growth rescue | actives 0.19% (n = 330,000); calls by dose curve; further: nearly all actives have a fitted effect of over 55% in size
Pf growth 48h = P. falciparum growth inhibition at 48 hours (one generation); P. falciparum luciferase growth in erythrocytes, 48 h; Potency, µM (highest dose often 28.7 µM), most hits filed as inhibitors; actives 5.9% (n = 310,000)
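Luminescence readout; reporter = integrated firefly luciferase in P. falciparum. RBC culture at 2% hematocrit, 0.1% parasitemia final, 37 C/5% CO2; decreased signal taken as growth inhibition.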
Of the large screens only hits and unclear results are named; the others gave an inactive call; ! = not active in a repeat. The list is not random: actives were taken first. Their share in the collection is about 10%. Unless noted, the call rests on the fitted dose curve; in most records, active means well fitted inhibition curve with a large enough effect; inconclusive means small, poorly fitted or top-dose-only effect, or another doubt; inactive means no such curve, though single readings can be large or run the other way.

COc1ccc(/C=N/Nc2nc(C(=O)O)cs2)cc1	SARS PLP yeast inconclusive
CC12CC3CC(C)(C1)CC(Nc1nc(N4CCOCC4)nc4ccccc14)(C3)C2	Pf growth 96h 1.3µM, Pf growth 48h 1.7µM
O=C(NCCOc1ccccc1F)c1cc(F)c(F)cc1Cl	none
CCN1CCN(Cc2ccc(NC(=O)c3cc(NC(=O)C4=NN(c5ccccc5)C(=O)C4)cc(OC)c3)cc2C(F)(F)F)CC1	Pf growth 96h 0.33µM, Pf growth 48h 0.93µM
COc1ccc(OC)c(C(=O)NC(CC(N)=O)c2ccc(N3CCN(c4ccc(F)cc4)CC3)c([N+](=O)[O-])c2)c1 (stereo not drawn)	none
CC1CN(c2nc3ccccn3c(=O)c2C=O)CC(C)O1 (stereo not drawn)	Pf growth 96h 12µM
COc1ccc(-c2c3c(=O)n(C)c(=O)n(C)c3cn2-c2cc(OC)ccc2OC)cc1	Pf growth 48h 13µM
CN(c1ccccc1)S(=O)(=O)c1cccc(NC(=O)CSc2nccc(=O)[nH]2)c1	none (no result: NS1 function inh, Pf growth 96h, Pf growth 48h)
CCOc1ccc(N2CC(C(=O)NCCc3ccc(F)cc3)CC2=O)cc1 (stereo not drawn)	none
O=C(O)c1c(Cl)cccc1Cl	none (no result: NS1 function inh)
COc1cc(/C=N/N(C)S(=O)(=O)c2ccc(C)cc2)cc([N+](=O)[O-])c1O	Pf growth 96h inconclusive
CCOC(=O)[C@H]1[C@H]2COc3ccc(Cl)cc3[C@@H]2N2C(=O)c3cc(F)c(F)cc3NC(=O)[C@@]12C	Pf growth 96h inconclusive, Pf growth 48h inconclusive (no result: NS1 function inh)
Cc1nn(-c2ccc(N3CCCCC3)nn2)c(C)c1CCC(=O)Nc1ccc(F)c(F)c1	NS1 function inh inconclusive
Cc1ccc(CSC2=Nc3sccc3C3=NC(=O)CN23)cc1	Pf growth 96h inconclusive, Pf growth 48h 12µM
Cc1ccc(-c2nnc(NCc3nc4ccccc4[nH]3)c3ccccc23)cc1S(=O)(=O)N1CCOCC1	NS1 function inh inconclusive, Pf growth 96h 2.6µM, Pf growth 48h 12µM
Nc1cc(-c2ccccc2)ccc1O	Pf growth 96h 12µM, SARS PLP yeast inconclusive, Pf growth 48h inconclusive
COc1ccc2[nH]cc(CCNC(=O)c3ccccc3Cl)c2c1	none
COc1cc(NC(=O)CSCC(=O)Nc2cccc(C(F)(F)F)c2)c(Cl)cc1Cl	Pf growth 96h 12µM, Pf growth 48h inconclusive
Cc1cc(C)nc(NCCCc2ccccc2)n1	Pf growth 96h 13.1µM
CC(C[N+](C)(C)C)OC(=O)C1(c2ccccc2)CCCC1 (stereo not drawn)	Pf growth 96h inconclusive, Pf growth 48h 10µM
Cc1cc(C)c(C#N)c(SCC(=O)N(CCC#N)c2ccc3c(c2)OCCO3)n1	Pf growth 96h inconclusive, Pf growth 48h inconclusive (no result: NS1 function inh)
O=C(CCC(=O)N1CCN(c2ccccc2)CC1)Nc1nnc(C2CCCCC2)s1	none
O=C(CNS(=O)(=O)c1c(Cl)cccc1Cl)N1CCCCCC1	Pf growth 96h inconclusive
O=C(CCc1ccccc1)NNC(=O)COc1ccc([N+](=O)[O-])cc1	Pf growth 96h inconclusive
CCOc1ccc(NC(=O)CN(C)C(=O)c2cc(-c3ccncc3)nc3ccccc23)cc1OCC	Pf growth 96h inconclusive, Pf growth 48h inconclusive (no result: NS1 function inh)
CCc1nn(C(CC)C(=O)NCCc2ccc(OC)cc2OC)c(=O)c2cc3occc3n12 (stereo not drawn)	none
CCOc1ccc(C(NC(C)=O)c2ccc(OC)c(OC)c2)cc1 (stereo not drawn)	Pf growth 96h 1.5µM
COc1cc(OC)cc(-c2c(-c3cccs3)c3cc(-c4ccc(SC)cc4)ccc3n2C)c1	Pf growth 96h 2.08µM (no result: NS1 function inh)
c1ccc2c(N3CCOCC3)nc(-c3ccncc3)nc2c1	Pf growth 48h 9.3µM
COc1ccccc1NS(=O)(=O)c1cccc(C(=O)N/N=C2\CC(=O)CC(C)(C)C2)c1	Pf growth 96h inconclusive, Pf growth 48h 13µM
CC(C)CN1CC(=O)N2C(c3ccccc3)c3[nH]c4ccccc4c3C[C@H]2C1=O (stereo partly drawn)	Pf growth 96h inconclusive, Pf growth 48h 12µM
CCCOC(=O)c1ccc(Oc2c(-c3ccc(OCC)cc3O)n[nH]c2C)cc1	Pf growth 48h 5.2µM
c1ccc(C(CN2CCOCC2)c2ccccc2)cc1	Pf growth 96h 8.28µM
O=C(COc1ccc(Cl)cc1Cl)OCC(=O)N1CCCc2ccccc21	none
CCNc1nc(ON=C(C)C)nc(N(C)C)n1	Pf growth 96h inconclusive, Pf growth 48h 8.3µM
CC(C)C(C(=O)NCC1CCCO1)N(Cc1cccs1)C(=O)CNS(=O)(=O)c1ccccc1 (stereo not drawn)	none
Cc1c(C(=O)O)sc2nc(/C=C/c3ccccc3OC(F)F)[nH]c(=O)c12	Pf growth 96h 13µM
COc1ccc(NC(=O)c2cc(-c3ccncc3)nc3ccccc23)c(OC)c1	none (no result: NS1 function inh, Pf growth 96h, Pf growth 48h)
O=C(c1cc(Br)c(Br)s1)N1CCc2ccccc2C1	none (no result: NS1 function inh, Pf growth 96h, Pf growth 48h)
COC(=O)C(CC(C)C)NC(=O)/C=C/c1ccccc1Cl (stereo not drawn)	Pf growth 48h 13.1µM
Cc1nc(N2CCN(c3ccccn3)CC2)c2c(C)c(C(=O)Nc3ccc(Cl)cc3)sc2n1	Pf growth 48h inconclusive
NC(=O)C1CCN(CC(=O)NC(=O)NC2CCCC2)CC1	Pf growth 48h inconclusive (no result: NS1 function inh)
CCOc1ccc(NC(=O)CC(NC(C)=O)c2ccccc2)cc1S(=O)(=O)N1CCCC1 (stereo not drawn)	Pf growth 96h inconclusive, Pf growth 48h inconclusive (no result: NS1 function inh)
COc1ccc2cc(C(=O)C3CCCN(C(=O)CCc4cnn(C)c4)C3)ccc2c1 (stereo not drawn)	Pf growth 96h inconclusive
CC1SC(c2ccccc2Cl)NC1=O (stereo not drawn)	Pf growth 96h 11.7µM (no result: Pf growth 48h)
CCCCCNCC(=O)Nc1cccc(C(=O)Nc2cccc(C(F)(F)F)c2)c1	Pf growth 96h 3.29µM, Pf growth 48h 4.65µM
COCCn1c(SC(C)C(=O)NCC2CCCO2)nc2sc3c(c2c1=O)CCC3 (stereo not drawn)	Pf growth 96h 8.3µM, Pf growth 48h inconclusive (no result: NS1 function inh)
CCN1CC(CN(C)Cc2nc(-c3ccc(C(F)(F)F)cc3)no2)CC1=O (stereo not drawn)	none
C=C(C)/C=N/NC(=S)Nc1ccc(S(=O)(=O)N2CCOCC2)cc1	Pf growth 96h inconclusive, Pf growth 48h inconclusive
CCOC(=O)C1=C(Nc2ccccc2)CC(C)(O)C(C(=O)OCC)C1c1ccccc1 (stereo not drawn)	Pf growth 96h inconclusive, Pf growth 48h inconclusive
CCC1CCCCN1c1nc(-c2ccncc2)nc2ccccc12 (stereo not drawn)	none (no result: Pf growth 48h)
COCCN(C(=O)COC(=O)C12CC3CC(CC(Cl)(C3)C1)C2)c1c(N)n(Cc2ccccc2)c(=O)[nH]c1=O	Pf growth 96h inconclusive, Pf growth 48h 11.7µM (no result: NS1 function inh)
CC(C(=O)NC1CCCCC1)N1CCN(C)CC1 (stereo not drawn)	none
Cc1nnc(SCC(=O)NC2CCCCC2C)s1 (stereo not drawn)	Pf growth 96h inconclusive
COC(=O)N1c2ccccc2CCc2ccccc21	Pf growth 48h 7.4µM
COc1ccc(OCCCC(=O)Nc2cc(S(=O)(=O)N3CCCCC3)ccc2OC)cc1	Pf growth 96h 9.28µM, Pf growth 48h 11.7µM (no result: NS1 function inh)
COc1ccc(Cl)cc1NC(=O)CN(C)C(=O)c1cc(-c2ccncc2)nc2ccccc12	Pf growth 96h 5.2µM, Pf growth 48h 9.3µM (no result: NS1 function inh)
COc1ccc(C2C(O)C(c3c[nH]c4ccccc34)=NN2C(=O)CCl)cc1 (stereo not drawn)	Pf growth 96h inconclusive, Pf growth 48h 2.94µM

Source: PubChem
